# The other results are listed elsewhere or left out. Where a call stands in place of a potency, no number is given. Inconclusive results are not listed. Active and inactive are the calls of the source. Calls follow the shape of the dose curve; as a rule, active = well fitted inhibition curve with a large enough effect; inconclusive = small, poorly fitted or top-dose-only effect; inactive = no such curve, though single readings can be large or run the other way.
# Assay: qHTS Assay for Inhibitors of Hepatitis C Virus (HCV): Cytotoxicity Counterscreen for Cherry-picked Compounds
# Excerpt: Hepatitis C virus (HCV) infects about 200 million people in the world. Many infected people progress to chronic liver disease including cirrhosis with a risk of developing liver cancer. To date, there is no effective vaccine for hepatitis C. Current therapy based on interferon is only effective in about half of the patients and is associated with significant adverse effects. The fraction of people with HCV who can complete a successful treatment is estimated to be no more than 10 percent. Recent development of direct-acting antivirals against HCV, such as protease and polymerase inhibitors, is promising but still requires combination with peginterferon and ribavirin for maximal efficacy. In addition, these agents are associated with high rate of resistance and many have significant side effects. Due to the lack of a culture system for infectious HCV, the search for new HCV drugs has been greatly hampered. […] High-throughput screening (HTS) with an infectious HCV system would cover the complete spectrum of potentially druggable targets in all stages of HCV lifecycle, and would have more biological relevance than other cell-based assays. […]
# Cells were plated in a 1536-wel tissue culture grade plates at a final concentration of 1,000 cells/well (3 uL volume). […] The luminescence signal was read for 15 sec using the PerkinElmer ViewLux plate reader.
# 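Also: 44 h compound exposure; nearly all actives have a fitted effect of over 55% in size.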
row,SMILES,Potency
1,CC[N+]1(C)CCCC(OC(=O)C(O)(c2ccccc2)c2ccccc2)C1 (configuration not stated),inactive
2,CC1=CC(=Cc2sc3ccccc3[n+]2C)C=C(C)O1,7.05 µM (active)

# — PubChem BioAssay AID720576 (National Center for Advancing Translational Sciences (NCATS), 2013)
